From PubChem BioAssay come the findings set out here.

Structures are written as SMILES. Activity calls are given as the source filed them.

Assay [1] deals with Albumin (Bos taurus) (UniProt P02769). The assay can be described thus: compounds binding labelled BSA control protein – biochemical, small-molecule microarray, Alexa647 label, 635/667 nm fluorescence, artefact control for SMM control protein annotation, profiling panel (AID 1118).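 Note: score merges 667 nm emission intensity and signal-to-noise per printed compound spot.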 As to conditions: BSA-A647 binding, fluorescence 635 nm, higher = more signal.
The nature of assay [2]: probe aXIP binding to arrayed compounds – biochemical, NeuroSMM set, 635/667 nm fluorescence, primary screen (AID 1119).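 Note: probe is the protein aXip251-270 applied at 1 µg/mL to compound-printed slides; binding of probe to printed compounds measured as 667 nm fluorescence plus signal to noise.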 As to conditions: small-molecule microarray, higher = more signal, called active from +8 up or from −8 down.
Assay [3] is described as follows: probe aNOTCH3 binding on compound microarray – biochemical, small-molecule microarray, 635/667 nm fluorescence, primary screen (AID 1120).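 Note: probe is a biotin-tagged antibody raised against NOTCH3 rather than NOTCH3 protein; score merges spot fluorescence near 667 nm with spot signal to noise.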 Particulars: higher = more signal.
Assay [4] can be described thus: probe aNOTCH2 binding on compound microarray – biochemical, small-molecule microarray, 635/667 nm fluorescence, primary screen (AID 1121).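 Note: score merges feature fluorescence read at 667 nm with its signal to noise.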 Particulars: higher = more signal.
For assay [5], the target named is Carbonic anhydrase 2 (Homo sapiens) (UniProt P00918). The assay can be described thus: compounds binding carbonic anhydrase 2 – biochemical, small-molecule microarray, Alexa647-labelled CAII, profiling panel (AID 1122). As to conditions: CAII-A647 binding fluorescence, higher = more signal.
Assay [6] in a line: COS7 lysate on small-molecule microarray, probe aHis, 635 nm (AID 1123).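 Note: z-score combines 667nm fluorescence intensity with signal-to-noise per printed compound spot.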 As to conditions: COS7 cell lysate, fluorescence, higher = more signal.
Assay [7] can be described thus: probe aLAP1 signal on lysate-treated microarray – cell lysate, small-molecule microarray, COS7 lysate, primary screen (AID 1124).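 Note: lysate comes from COS7 cells expressing LAP1 and is applied at 0.3 µg/mL; score merges spot fluorescence near 667 nm with signal-to-noise over triplicate slides.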 Particulars: probe aLAP1, fluorescence, higher = more signal.
The test system of assay [8] is Sam68 (KHDRBS1). Briefly: compounds binding KHDRBS1 protein – biochemical, small-molecule microarray, 635 nm fluorescence, primary screen (AID 1125).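 Note: score merges 667 nm channel intensity with signal to noise over triplicate slides.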 Particulars: higher = more signal.
The test system of assay [9] is Chordin-like protein 2 (CHRDL2). The assay can be described thus: compounds binding chordin-like 2 – biochemical, small-molecule microarray, 635 nm fluorescence, primary screen (AID 1126).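 Note: printed compound slides probed with Chrdl2 protein at 4 µg/mL for 1 h at 4 C; score merges 667 nm emission intensity with signal to noise over three replicate slides.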 As to conditions: fluorescence 635 nm, higher = more signal.
Assay [10] has as its target Concanavalin-A (Canavalia ensiformis) (UniProt P02866). Briefly: compounds binding concanavalin A lectin – biochemical, small-molecule microarray, Alexa647 label, 635 nm, artefact control for SMM control protein annotation, primary screen (AID 1127).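 Note: z combines 667 nm emission intensity with signal-to-noise across three replicate slides.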 Particulars: ConA-A647 binding fluorescence, higher = more signal.
Assay [11] is described as follows: compounds binding Alexa647 anti-His antibody – biochemical, small-molecule microarray, 635 nm fluorescence, artefact control for SMM control protein annotation, primary screen (AID 1128).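 Note: score merges feature fluorescence with signal-to-noise for each printed compound spot.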 Particulars: higher = more signal.
The subject of assay [12] is Human papillomavirus type 1a E7 protein (residues 1-88). Briefly: HPV1a E7 small-molecule binders, primary screen, biochemical, small-molecule microarray, residues 1-88, 635 nm (AID 1129). As to conditions: small-molecule microarray binding, fluorescence 635 nm; higher = more signal.
The target in assay [13] is Focal adhesion kinase 1 (Homo sapiens) (UniProt Q05397). Briefly: PTK2 protein binding on printed compound slides – biochemical, small-molecule microarray, 635/667 nm fluorescence, BSA, DTT, primary screen (AID 1130).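 Note: composite of spot emission at 667 nm and signal to noise over triplicate slides.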 As to conditions: 635 nm fluorescence, higher = more signal.
The subject of assay [14] is Fibrinogen (Alexa647-labelled). Briefly: Alexa647-fibrinogen binding to printed small molecules – biochemical, small-molecule microarray, 635/667 nm fluorescence, artefact control for SMM control-protein annotation, profiling panel (AID 1131).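 Note: z-score merges 667 nm fluorescence with per-spot signal-to-noise over triplicate slides.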 As to conditions: fibrinogen-A647 binding fluorescence, higher = more signal.
Assay [15] concerns the target Follistatin (Homo sapiens) (UniProt P19883). Briefly: FST protein binding to printed compounds – biochemical, small-molecule microarray, 635/667 nm fluorescence, primary screen (AID 1132). As to conditions: 635 nm fluorescence, higher = more signal.
The target in assay [16] is Fibroblast growth factor 2 (Homo sapiens) (UniProt P09038). Briefly: basic fibroblast growth factor binding to printed compounds – biochemical, small-molecule microarray, 635/667 nm fluorescence, primary screen (AID 1133). As to conditions: FGF2, fluorescence 635/667, higher = more signal.
Assay [17] can be described thus: JC-1 mitochondrial potential readout, lung cancer cells – cell-based, A549, JC-1 fluorescence, basal, 24 h, 100 nL, profiling panel (AID 1138).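 Note: A549 lung adenocarcinoma cells under basal conditions with no added stimulus; test concentration not given here.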 Particulars: higher = more signal.
Assay [18] deals with Lefty1. Briefly: Lefty1 protein binding to printed compounds – biochemical, small-molecule microarray, 635/667 nm fluorescence, primary screen (AID 1139). Particulars: fluorescence 635/667, higher = more signal.
Assay [19] relates to wheat germ agglutinin (Triticum aestivum), Alexa647-labelled. Briefly: Alexa647-WGA lectin binding to printed small molecules – biochemical, small-molecule microarray, 635/667 nm fluorescence, artefact control for SMM control-protein annotation, profiling panel (AID 1140).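 Note: score merges 667 nm feature emission with signal to noise over triplicate slides.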 Particulars: WGA-A647 binding, 635 nm fluorescence, higher = more signal.
In assay [20] the target is Luciferin 4-monooxygenase (Photinus pyralis) (UniProt P08659). The assay can be described thus: inhibition of purified Photinus pyralis luciferase – biochemical, luminescence, purified enzyme, 2006 set, primary screen (AID 1141).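 Note: cell-free assay with purified firefly luciferase at 100 ng per well in PBS; test concentration not given here.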 Particulars: purified firefly luciferase, SteadyGlo luminescence, 30 min; higher = more signal, called active from +8 up or from −8 down.
Sequence of Luciferin 4-monooxygenase (Photinus pyralis) (P08659 whole entry, looked up): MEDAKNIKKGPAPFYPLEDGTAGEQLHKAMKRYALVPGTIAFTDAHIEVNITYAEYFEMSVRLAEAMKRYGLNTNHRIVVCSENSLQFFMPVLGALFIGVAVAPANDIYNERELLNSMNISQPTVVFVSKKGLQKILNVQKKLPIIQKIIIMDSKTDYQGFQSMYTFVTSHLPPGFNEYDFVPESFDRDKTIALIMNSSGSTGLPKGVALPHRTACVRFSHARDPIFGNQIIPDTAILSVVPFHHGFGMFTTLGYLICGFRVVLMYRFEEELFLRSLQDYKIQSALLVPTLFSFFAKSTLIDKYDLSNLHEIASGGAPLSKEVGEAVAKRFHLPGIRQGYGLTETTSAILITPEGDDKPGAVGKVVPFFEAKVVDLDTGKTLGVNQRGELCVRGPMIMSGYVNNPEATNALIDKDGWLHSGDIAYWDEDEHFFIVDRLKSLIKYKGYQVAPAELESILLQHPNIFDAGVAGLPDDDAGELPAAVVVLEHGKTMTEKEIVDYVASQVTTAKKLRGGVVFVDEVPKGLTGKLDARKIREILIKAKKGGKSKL

Sequence of Albumin (Bos taurus) (P02769 whole entry, looked up): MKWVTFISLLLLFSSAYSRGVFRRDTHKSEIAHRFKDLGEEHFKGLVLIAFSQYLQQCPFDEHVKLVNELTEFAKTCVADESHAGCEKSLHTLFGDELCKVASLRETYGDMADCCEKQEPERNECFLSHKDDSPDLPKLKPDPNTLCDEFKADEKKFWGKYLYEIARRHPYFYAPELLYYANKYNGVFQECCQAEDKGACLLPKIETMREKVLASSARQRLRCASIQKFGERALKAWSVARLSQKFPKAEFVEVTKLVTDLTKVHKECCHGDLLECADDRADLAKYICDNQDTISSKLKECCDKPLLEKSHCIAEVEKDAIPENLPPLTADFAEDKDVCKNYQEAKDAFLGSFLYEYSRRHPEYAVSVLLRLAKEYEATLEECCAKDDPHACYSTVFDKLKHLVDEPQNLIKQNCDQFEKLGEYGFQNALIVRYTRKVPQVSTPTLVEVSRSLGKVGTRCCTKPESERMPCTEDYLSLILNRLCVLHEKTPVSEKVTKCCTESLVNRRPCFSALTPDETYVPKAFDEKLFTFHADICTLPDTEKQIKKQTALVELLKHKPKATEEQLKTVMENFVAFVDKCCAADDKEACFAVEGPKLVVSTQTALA
Sequence of Concanavalin-A (Canavalia ensiformis) (P02866 whole entry, looked up): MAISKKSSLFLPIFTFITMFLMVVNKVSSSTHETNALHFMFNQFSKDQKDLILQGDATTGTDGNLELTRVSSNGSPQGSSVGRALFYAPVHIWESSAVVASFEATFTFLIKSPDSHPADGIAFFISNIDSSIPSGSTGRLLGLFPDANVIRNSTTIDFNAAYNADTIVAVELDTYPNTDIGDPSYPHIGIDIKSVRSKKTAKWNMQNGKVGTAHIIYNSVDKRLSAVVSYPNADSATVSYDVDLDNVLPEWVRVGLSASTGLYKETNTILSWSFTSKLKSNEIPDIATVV
Sequence of Follistatin (Homo sapiens) (P19883 whole entry, looked up): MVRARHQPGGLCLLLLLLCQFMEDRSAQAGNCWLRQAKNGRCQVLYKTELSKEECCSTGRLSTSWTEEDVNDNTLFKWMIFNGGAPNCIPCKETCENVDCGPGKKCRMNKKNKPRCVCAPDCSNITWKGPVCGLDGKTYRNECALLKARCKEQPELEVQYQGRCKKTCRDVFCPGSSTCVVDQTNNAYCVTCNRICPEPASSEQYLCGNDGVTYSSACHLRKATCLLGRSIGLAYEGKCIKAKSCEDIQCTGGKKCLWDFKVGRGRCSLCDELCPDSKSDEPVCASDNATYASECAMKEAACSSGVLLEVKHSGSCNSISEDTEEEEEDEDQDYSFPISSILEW
Sequence of Fibroblast growth factor 2 (Homo sapiens) (P09038 whole entry, looked up): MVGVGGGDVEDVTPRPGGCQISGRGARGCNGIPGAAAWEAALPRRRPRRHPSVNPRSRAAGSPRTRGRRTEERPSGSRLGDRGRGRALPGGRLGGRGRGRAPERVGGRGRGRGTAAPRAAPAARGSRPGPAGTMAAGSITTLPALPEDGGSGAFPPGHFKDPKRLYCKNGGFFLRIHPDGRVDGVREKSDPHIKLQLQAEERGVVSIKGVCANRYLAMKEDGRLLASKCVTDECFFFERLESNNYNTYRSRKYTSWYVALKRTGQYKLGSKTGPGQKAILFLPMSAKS
Sequence of Focal adhesion kinase 1 (Homo sapiens) (Q05397 whole entry, looked up): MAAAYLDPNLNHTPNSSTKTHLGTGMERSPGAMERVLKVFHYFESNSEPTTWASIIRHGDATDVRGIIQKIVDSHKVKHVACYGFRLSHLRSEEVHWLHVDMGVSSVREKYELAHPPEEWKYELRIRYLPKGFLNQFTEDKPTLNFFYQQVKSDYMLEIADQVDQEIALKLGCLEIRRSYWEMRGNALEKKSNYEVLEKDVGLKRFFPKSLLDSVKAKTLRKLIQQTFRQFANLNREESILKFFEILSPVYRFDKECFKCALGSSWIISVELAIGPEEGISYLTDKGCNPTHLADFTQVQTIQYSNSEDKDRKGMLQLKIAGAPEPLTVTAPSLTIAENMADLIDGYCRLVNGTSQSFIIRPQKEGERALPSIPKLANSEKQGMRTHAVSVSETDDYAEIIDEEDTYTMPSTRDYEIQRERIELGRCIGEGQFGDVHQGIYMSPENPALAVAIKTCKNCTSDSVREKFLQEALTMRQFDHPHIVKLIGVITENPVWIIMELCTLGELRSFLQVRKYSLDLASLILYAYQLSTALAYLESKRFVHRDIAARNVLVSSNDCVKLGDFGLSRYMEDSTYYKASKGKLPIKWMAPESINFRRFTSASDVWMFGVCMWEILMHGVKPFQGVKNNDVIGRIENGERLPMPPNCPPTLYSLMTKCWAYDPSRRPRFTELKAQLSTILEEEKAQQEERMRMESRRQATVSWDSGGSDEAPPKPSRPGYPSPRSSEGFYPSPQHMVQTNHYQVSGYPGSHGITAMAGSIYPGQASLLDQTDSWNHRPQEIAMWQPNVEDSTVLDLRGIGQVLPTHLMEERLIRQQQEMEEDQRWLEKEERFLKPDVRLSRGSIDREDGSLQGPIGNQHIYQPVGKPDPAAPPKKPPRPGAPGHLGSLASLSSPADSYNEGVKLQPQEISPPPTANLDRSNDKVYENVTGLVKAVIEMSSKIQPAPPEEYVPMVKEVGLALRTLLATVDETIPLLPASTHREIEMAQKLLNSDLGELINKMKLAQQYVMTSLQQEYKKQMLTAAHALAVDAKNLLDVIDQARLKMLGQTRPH

Turning to `C[N+](C)(C)CCCCNC(=O)[C@@H]1C[C@@H]2C(=O)NCC(=O)N2[C@@H]1c1cccc(OCCO)c1`, the composite z-score in assay [1] is -0.656; in [3] it was 0.0297; in assay [4], -0.19; in assay [5], 0.434; in [6] it was 2.15; in assay [7], 1.27. Moreover, the composite z-score was 0.781 in assay [8]; 1.29 in assay [9]; 1.14 in assay [10]; 2.59 in assay [11]; 1.15 in [12]; -0.421 in assay [13]. Further, the composite z-score in assay [14] worked out at 0.78; in [15] it was 1.49; in [16], 1.94; in assay [18], 1.6; in assay [19], 1.02. Moreover, the composite Z-score in [2] is 0.617 (inactive). Further, the values for the z-score in [17] and in [20] were 1.87 and -1.9 (inactive), respectively.
`CC(C)C(CO)N1C(=O)[C@@H]2C3C(=O)OCCC/C=C\[C@H]3OC23C=CCN(C(C)C)C(=O)[C@@H]13` (stereo not given in full): the composite z-score in assay [1] was -1.36; in assay [3], -0.214; in assay [4], -0.168; in assay [5], 0.865; in assay [6] it was 1.37; in assay [7], 1.95. Further, the composite z-score was 0.879 in assay [8]; -1.5 in [9]; -0.341 in [10]; -1.74 in assay [11]; -0.809 in assay [12]; 0.0086 in assay [13]. The composite z-score was -0.935 in assay [14]; -1.05 in [15]; -0.993 in assay [16]; -0.278 in assay [18]; -1.14 in [19]. Moreover, the composite Z-score in assay [2] is 1.77 (inactive). Moreover, the z-score was 0.743 in assay [17] and -0.774 (inactive) in assay [20].
Regarding `C=CCC(OC(C)=O)[C@@H]1[C@@H](N(Cc2cccc3ccccc23)C(=O)c2cccc3ccccc23)c2cc(OCCCO)ccc2N1C(=O)Cc1ccc(OC)cc1` (stereo not given in full), the composite z-score in assay [1] is 0.107; in [3] it was 0.128; in assay [4], -0.0797; in [5] it was 0.447; in [6] it was 1.04; in assay [7] it was 0.484. Besides, the composite z-score in assay [8] is 0.457; in assay [9], 0.0561; in assay [10], -0.653; in assay [11] it was 0.856; in assay [12], 0.0512; in [13], -0.0125. Besides, the composite z-score is 0.263 in assay [14]; 0.921 in assay [15]; 0.103 in assay [16]; 0.306 in [18]; 0.655 in assay [19]. In [2], the composite Z-score was 0.464 (inactive). Moreover, the z-score in assay [17] was 0.924; in [20], -0.378 (inactive).
As to `O=C1c2ccccc2[C@@]2(Cc3ccccc3N(CC(F)(F)F)C2=O)[C@H](c2ccc(CO)cc2)N1Cc1ccccc1C(F)(F)F`, the composite z-score in assay [1] was -1.22; in [3], -0.0647; in assay [4], -0.159; in assay [5], 0.272; in assay [6] it was -0.229; in [7] it was 0.134. Moreover, the composite z-score in assay [8] is -0.142; in assay [9] it was -2.04; in [10], -1.83; in assay [11], -1.58; in [12] it was -2.19; in assay [13], -0.795. The composite z-score in assay [14] is -1.47; in assay [15], -2.04; in assay [16], -0.882; in assay [18] it was -1.87; in [19], -1.69. For the same molecule, in [2], the composite Z-score was 0.112 (inactive). The z-score in assay [17] is 0.972; in assay [20], -0.903 (inactive).
Turning to `O=C1O[C@H](c2ccccc2)[C@H](c2ccccc2)N2[C@H]1[C@@H](C(=O)Nc1nc3ccccc3s1)[C@]1(C(=O)Nc3ccc(C#CCCO)cc31)[C@H]2c1ccccc1OCCO`, the composite z-score in assay [1] is 0.596; in assay [3], 0.0695; in assay [4], -0.0155; in assay [5], 0.671; in assay [6], 2.43; in assay [7], 0.849. Further, the composite z-score in assay [8] is 1.31; in assay [9] it was -0.0204; in assay [10] it was 1.18; in assay [11], 1.42; in assay [12], 1.2; in assay [13] it was 0.705. The composite z-score in assay [14] was 0.89; in [15] it was 1.09; in assay [16] it was 0.479; in assay [18], 0.287; in assay [19], 1.3. In addition, the composite Z-score in assay [2] is 0.231 (inactive). Moreover, the z-score in [17] was -1.93; in [20], -1.14 (inactive).
